Laboratory results taken from PubChem BioAssay (NCI).
This is part of a sample that, as a whole, favours compounds with a hit. Of some 83,000 tested, about 20% had one in any assay.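 For each line, cells grew in 96-well plates with the test compound present at a single concentration for 48 hours.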 Unmarked numbers belong to inactive results. The source made the active and inactive calls. How the source made its calls: active means growth percent below 10; inactive means the rest.

Experiments:
Assay in all cases: NCI-60 one-dose screen, 48 h (100 = growth as untreated, 0 = no growth, -100 = all killed)
Settings in all cases: 10 µM unless noted
HCT-15 colon = system: HCT-15 colon
HT29 colon = system: HT29 colon
SNB-75 CNS = system: SNB-75 CNS
SNB-19 CNS = system: SNB-19 CNS
U251 CNS = system: U251 CNS
PC-3 prostate = system: PC-3 prostate
SK-MEL-5 melanoma = system: SK-MEL-5 melanoma
UACC-62 melanoma = system: UACC-62 melanoma
SK-MEL-28 melanoma = system: SK-MEL-28 melanoma
SK-MEL-2 melanoma = system: SK-MEL-2 melanoma
EKVX NSCLC = system: EKVX NSCLC
SN12C renal = system: SN12C renal
UO-31 renal = system: UO-31 renal
TK-10 renal = system: TK-10 renal
ACHN renal = system: ACHN renal
CAKI-1 renal = system: CAKI-1 renal
A498 renal = system: A498 renal
CCRF-CEM leukemia = system: CCRF-CEM leukemia
MOLT-4 leukemia = system: MOLT-4 leukemia

Row | Compound | growth (HCT-15 colon) | growth (HT29 colon) | growth (SNB-75 CNS) | growth (SNB-19 CNS) | growth (U251 CNS) | growth (PC-3 prostate) | growth (SK-MEL-5 melanoma) | growth (UACC-62 melanoma) | growth (SK-MEL-28 melanoma) | growth (SK-MEL-2 melanoma) | growth (EKVX NSCLC) | growth (SN12C renal) | growth (UO-31 renal) | growth (TK-10 renal) | growth (ACHN renal) | growth (CAKI-1 renal) | growth (A498 renal) | growth (CCRF-CEM leukemia) | growth (MOLT-4 leukemia)
1 | C/C(Cc1ccc(Cl)cc1)=C(/c1ccc(Cl)cc1)c1ccc(OCCN2CCCC2)cc1 | 28.3% | 22.1% | 78.2% | 89.8% | 58.3% | 65.4% | 93.1% | 95.6% | 98.2% | 105% | 91.2% | 81.6% | 68.1% | 96.1% | 93.8% | 75.9% | 103% | 66% | 59.7%
2 | O=C(N/N=C\c1c(O)ccc2ccccc12)C1CC1 | 28.4% | 69.6% | 53.8% | 54.9% | 35.6% | 45.8% | 53.1% | 25.2% | 69.7% | 35.1% | 32.1% | 66.5% | 8.64% (active) | 78.1% | 23.6% | 2.09% (active) | 102% | 11.9% | 9.27% (active)
3 | Nc1c2c(nc3ccc(Br)cc13)CC(c1ccccc1)CC2=O (centres undefined) | 21.9% | 15.7% | -1.66% (active) | 37% | 41.8% | 40.4% | 20.1% | 38.1% | 55.5% | 59.2% | 27.2% | 51.3% | 53.1% | 85.7% | 57.7% | 47.2% | 1.16% (active) | 19.7% | 29.3%
4 | COc1ccc(OC)c(-c2c(C#N)c(-c3ccco3)nc3c2c(-c2ccccc2)nn3-c2ccccc2)c1 | 96.9% | 105% | 84.5% | 93.3% | 103% | 83.7% | 97% | 76.6% | 106% | 99.4% | 87.1% | 94.6% | 84.1% | 98% | 96.4% | 82.3% | 98.5% | 94.1% | 96.3%
5 | NC1=C(C/C(N)=N\O)C(c2ccccc2Cl)c2c(ccc3ccccc23)O1 (centres undefined) | 47.7% | 97.1% | 75.2% | 86.8% | 91.3% | 74.2% | 86.8% | 52.2% | 80.2% | 90.4% | 80.9% | 91.3% | 58.6% | 180% | 83% | 49.5% | 96.8% | 79.8% | 76%
6 | CN1CCN(c2ccc3nc(-c4[nH]ncc4Nc4ncnc5[nH]ccc45)[nH]c3c2)CC1 | 4.21% (active) | 7.01% (active) | -52.7% (active) | 2.27% (active) | 7.05% (active) | 11.7% | -13% (active) | 1.28% (active) | -11.3% (active) | -27.8% (active) | 2.05% (active) | 2.59% (active) | -9.13% (active) | -9.08% (active) | 0.294% (active) | 1.7% (active) | -45.7% (active) | 4.45% (active) | -13.6% (active)
7 | NC(N)=N/N=C/c1ccc(-c2ccc(-c3ccc(Cl)cn3)s2)cc1 | -4.03% (active) | 11.9% | 88.9% | 94.2% | 20.6% | -42.3% (active) | 91.6% | 99.1% | 99.2% | 109% | 98.9% | 89.8% | 78% | 112% | 92.2% | 81.5% | 88.8% | 29.7% | 73.7%
8 | O=[N+]([O-])c1cc(S(=O)(=O)c2ccc(F)c([N+](=O)[O-])c2)ccc1F | 36.5% | 97% | 97.2% | 106% | 62.8% | 107% | 106% | 105% | 110% | 112% | 117% | 108% | 86.1% | 119% | 97.1% | 109% | 107% | 46.2% | 23.2%
9 | CC(=O)c1c(C)[nH]c(-c2nc3ccc(N4CCN(C)CC4)cc3[nH]2)c1-c1ccc(OCC2CCOCC2)cc1 | 5.23% (active) | 8.59% (active) | -9.92% (active) | 42.7% | 48.2% | 40.4% | -1.59% (active) | 20.4% | 45.7% | 53.3% | 35.6% | 39.9% | 6.97% (active) | -5.8% (active) | 19.2% | 12.4% | 30.8% | 30.9% | 47.5%
10 | COc1cc(/C=N/NC(=S)NNC(=S)NC2CCCCC2)cc(OC)c1OC | 91.9% | 108% | 91.5% | 98.3% | 100% | 81.3% | 92.5% | 85.8% | 99% | 108% | 84.1% | 87.8% | 70.3% | 147% | 94.2% | 77.7% | 96.6% | 88.7% | 73.8%
11 | COc1cc(OC)c2c(c1)c1nc3cc(C)c(C)cc3nc1n2CCN(C)C | 77.2% | 85.8% | 74.6% | 89.1% | 90.9% | 85.3% | 94.4% | 94.3% | 104% | 103% | 89.2% | 82.1% | 74.1% | 182% | 84.3% | 69.7% | 105% | 79.6% | 73.2%
12 | Cc1cc2nc3c4cc(O)ccc4n(CCN(C)C)c3nc2cc1C | -29.3% (active) | 1.97% (active) | -5.77% (active) | 2.18% (active) | 3.44% (active) | 6.53% (active) | -27.4% (active) | -49.5% (active) | -8.23% (active) | -42.9% (active) | 2.33% (active) | 3.51% (active) | -37.5% (active) | 5.14% (active) | -33.7% (active) | -39% (active) | 9.28% (active) | 9.31% (active) | 1.9% (active)
13 | CC1=CC(=O)N(c2cccc3c(N4C(=O)C=C(C)C4=O)cccc23)C1=O | -2.7% (active) | 18% | 74.1% | 102% | 83.9% | 94.8% | 105% | 94.5% | 103% | 87.5% | 108% | 93.3% | 33.3% | 35.3% | 1.27% (active) | 10.9% | 124% | 11.2% | 4.75% (active)
14 | COc1ccc2c(c1)c1nc3cc(C)c(C)cc3nc1n2CCN(C)C | -80.3% (active) | -1.79% (active) | 22.2% | 13.6% | -85.8% (active) | -14.4% (active) | 45.3% | 11% | 9.16% (active) | 26.4% | 13.2% | 17% | -24.1% (active) | 39.3% | -11.4% (active) | 4.98% (active) | 45% | 6.67% (active) | 0.921% (active)
15 | CN(CSc1ccc(Cl)cc1)c1ccc(CSc2ccc(Cl)cc2)cc1 | 62.8% | 96.8% | 86% | 84.7% | 53.6% | 38.4% | 70.9% | 84% | 79.9% | 78.1% | 86.8% | 36.9% | 26.6% | 87.1% | 87.4% | 44.7% | 71.8% | 6.37% (active) | 8.87% (active)
16 | CCSc1ncnc2c1ncn2C1OC(CO)C(O)C1O (centres undefined) | 30.9% | 19.1% | 57% | 34.1% | 54.5% | 16.8% | 32.6% | 50.7% | 83.1% | 63.4% | 51.8% | 34.4% | 24.5% | 37.6% | 32.6% | 32.2% | 60.9% | 23.4% | 21.4%
